Source: PubChem (several laboratories)
Compounds with a hit are over-represented: about 3.7% of the library has one in this group of screens.
TIM10 inh = TIM10 yeast growth inhibition | S. cerevisiae TIM10 strain growth, BacTiter-Glo luminescence, 24 h | inhibition, % at 10 µM | hit rate 1.4% among 330,000;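 active = inhibition of 40% or more at the single tested concentration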;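 note: wild-type TIM10 isogenic control strain grown at permissive 25 °C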
tim10-1 inh = growth inhibitors of tim10-1 mutant yeast; hit rate 2.2% among 330,000; inhibition, % at 20 µM; AID 463190; S. cerevisiae tim10-1 ts strain growth, BacTiter-Glo, 24 h;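 active = inhibition of at least 40%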;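 note: mutant grown at 25 °C; 0% = DMSO wells with yeast and 100% = wells holding no yeast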
tim23-1 inh = growth inhibitors of tim23-1 mutant yeast; hit rate 1.3% among 330,000; inhibition, % at 20 µM; S. cerevisiae tim23-1 growth, BacTiter-Glo luminescence, 24 h;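 active = growth inhibition of the mutant yeast at or above 50%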;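 note: temperature-sensitive mutant grown at 25 °C; plate controls were DMSO-treated mutant yeast for no effect and medium wells lacking yeast for full effect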
V-ATPase pHluor = regulators of yeast V-ATPase proton transport | hit rate 0.37% among 350,000 | S. cerevisiae, pHLuorin cytosolic pH fluorescence | AID 504577 | response, % at 10 µM; in the data active = response mostly above about 7.3%, no sharp cut-off; inactive = mostly below about 5.4%; note: actives read high
PfHsp90 set2 = inhibits growth of yeast expressing Plasmodium falciparum Hsp90. AID 504621. S. cerevisiae expressing PfHsp90, BacTiter-Glo ATP, 48 h; yeast lacking PDR1 and PDR3 efflux regulators. inhibition, % at 9.4 µM. hit rate 0.32% among 310,000;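 active = every replicate shows inhibition above about 80%, whatever the replicate mean, limit read from the data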;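 note: 0% = DMSO neutral controls and 100% = 20 µM radicicol positive controls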
tim10-1 conf = tim10-1 yeast growth inhibition, confirmed; shares compounds with tim10-1 inh; S. cerevisiae tim10-1 ts strain growth, BacTiter-Glo, 24 h; inhibition, % at 20 µM; hit rate 56% among 7,400;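 active = inhibition of yeast growth at or above a set limit in either of two repeat tests at 20 µM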;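 note: tim10-1 mutant grown at permissive 25 °C to find synthetic lethal compounds; 0% = DMSO yeast wells and 100% = medium wells without yeast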
tim10 confirm = TIM10 yeast growth inhibition, confirmed. inhibition, % at 10 µM. S. cerevisiae tim10 strain growth, BacTiter-Glo luminescence, 24 h. AID 463215. hit rate 63% among 4,600. shares compounds with TIM10 inh;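 active = inhibition of yeast growth at or above a set limit in either of two replicates at 10 µM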;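 note: this counterscreen used the strain with wild-type TIM10; 0% = yeast with DMSO and 100% = medium wells lacking yeast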
tim23-1 confirm = confirmation of tim23-1 mutant yeast growth inhibitors; shares compounds with tim23-1 inh; S. cerevisiae tim23-1 growth, BacTiter-Glo luminescence, 24 h; inhibition, % at 20 µM; hit rate 83% among 4,400; AID 463218;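 active = inhibition above about 39% in either of two replicate wells at 20 µM, limit read from the data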;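 note: temperature-sensitive tim23-1 mutant grown at 25 °C; 0% = DMSO wells with yeast and 100% = medium wells without yeast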
* hit, by the source's call; · = not tested or not shown.

SMILES	TIM10 inh	tim10-1 inh	tim23-1 inh	V-ATPase pHluor	PfHsp90 set2	tim10-1 conf	tim23-1 confirm	others
CCOc1cccc(CNc2ccc(O)cc2)c1OCc1ccc(Cl)cc1	21	43*	60*	-2	13	32*	59*
O=C(Nc1ccccc1N1CCN(C(=O)c2ccc(Cl)cc2)CC1)c1cc2ccccc2o1	19	27	4	-1	-10	·	·
Cc1cc(OCc2cc(C(=O)N3CCC(Oc4cccnc4)CC3)no2)cc(C)c1Cl	41*	61*	51*	-3	-2	38*	55*	tim10 confirm=47*
CCn1cc(S(=O)(=O)NCCc2ccc(F)cc2)cn1	-4	-27	-3	-2	1	·	·
O=[N+]([O-])c1ccc(-c2ccc(C=Nc3cccc4ccccc34)o2)cc1	4	6	10	-1	16	·	·
Cc1ccccc1-c1nnc2c3ccccc3c(C)nn12	1	4	17	0	-9	·	·
COc1ccc(N2C(=O)N3[C@H](c4ccc(Cl)cc4)[C@@H]4C(=O)N(C5CCCCC5)C(=O)[C@@H]4[C@]3(Cc3ccc(Cl)cc3)C2=O)cc1	11	18	21	1	8	·	·
FC(F)(F)c1nnc(-c2ccccc2)nc1Sc1ccc(Cl)cc1	31	51*	62*	-3	-7	49*	47*
N/C(Cc1cccc2ccccc12)=N\OC(=O)c1ccccc1F	61*	55*	67*	-3	-3	50*	76*	tim10 confirm=71*
Cn1nnnc1N=N/C(=N/Nc1ccccc1)c1ccccc1	69*	55*	75*	1	97*	26	60*	tim10 confirm=70*
Cc1ccccc1-c1cc(C(=O)Nc2sc(C)c(C)c2C(N)=O)c2ccccc2n1	31	42*	54*	2	-13	31*	42*
COc1cccc(-c2sc3ccc(OC)cc3c2-c2ccc(OCCN3CCCC3)cc2)c1	12	40*	70*	3	6	38*	46*
CCOCCCN(C(=O)c1snc(C(N)=O)c1N)C(C(=O)NC1CCCC1)c1ccc(F)cc1 (configuration not stated)	10	11	14	-3	14	·	·
Brc1ccc2c(c1)OCCOCCOc1cc(Br)ccc1OCCOCCOCCO2	35	57*	62*	-1	10	62*	72*
COc1ccc(CN2C(=O)c3cccnc3C2=O)cc1S(=O)(=O)NC1CCCCC1C (configuration not stated)	6	2	10	0	-3	·	·
O=C(CC1(O)C(=O)Nc2ccccc21)c1cccc(-n2cccc2)c1 (configuration not stated)	-2	7	-3	1	9	·	·
CCn1cc(C(=O)N(C)c2ccccc2F)c2cc(OC)c(OC)cc2c1=O	-12	32	7	0	-5	·	·
CC(=O)Nc1cc2c(cc1[N+](=O)[O-])-c1ccccc1C2=NO	·	·	·	-7	-15	·	·
COc1ccc2c(ccc[n+]2CC(=O)c2ccccc2)c1	1	15	-6	-7	23	·	·
CN(C)C=NC(=O)c1[nH]c2ccc(Cl)cc2c1-c1ccccc1	-54	29	45	0	-39	·	·
Cc1cccc(C)c1NC(=O)c1cccc2c1C(=O)N(C1CCCCC1)C2	18	56*	55*	-3	0	11	38
CC(C)N(CC(=O)Nc1ccc(Cl)cc1C(F)(F)F)C(=O)CCl	67*	47*	55*	-2	0	59*	54*	tim10 confirm=56*
Cc1cccc(-c2ccc3c(c2)C2CC3CCN2)c1 (configuration not stated)	·	·	·	0	27	·	·
O=C(CCN1CCN(C(=O)c2ccccc2)CC1)c1ccc(Br)cc1	19	36	31	6	-1	·	·
Cn1c(SCc2ccc(C#N)cc2)nnc1-c1ccccc1	10	-15	11	1	-22	·	·
SMILES	TIM10 inh	tim10-1 inh	tim23-1 inh	V-ATPase pHluor	PfHsp90 set2	tim10-1 conf	tim23-1 confirm	others
Cc1ccc(C(=O)/C=C/c2ccc(-c3ccc(C)cc3)o2)cc1	57*	63*	60*	2	-108	64*	76*	tim10 confirm=66*
O=C(NC(=S)N1CCc2ccccc21)c1ccc(Br)o1	67*	62*	64*	-3	·	56*	66*	tim10 confirm=57*
CC(Oc1ccccc1)C(=O)N1CCC2(CC1)CC(=O)c1ccccc1O2 (configuration not stated)	10	24	11	-2	·	·	·
CN1CCc2c(OCC(=O)N3N=C(c4cccs4)CC3c3ccc(F)cc3)cccc2C1=O (configuration not stated)	40	30	43	0	-15	·	·	tim10 confirm=-26
CCOc1c2ccc(C(=O)NCc3ccc4c(c3)OCO4)cc2nn1CC	2	3	25	7	33	·	·
COc1ccc(NS(=O)(=O)c2ccc3c(c2)CCC(=O)N3)cc1O	4	23	10	8	·	·	·
CN1/C(=C\C(=O)Nc2ccc(Cl)cc2)C(C)(C)c2ccccc21	59*	52*	68*	2	37	62*	78*	tim10 confirm=54*
COc1ccc2c(c1)C(=O)C1NC(=O)NC(=O)C1(Br)N2 (configuration not stated)	·	·	·	-3	0	·	·
C=CCN(CC=C)c1nc2ccccc2nc1C(C#N)C(=O)OCCOC (configuration not stated)	41*	67*	59*	-1	-9	72*	66*	tim10 confirm=55*
CCN1CCN(c2nc3c(C)cccn3c(=O)c2/C=C(\C#N)C(=O)NCCOC)CC1	-2	27	7	3	-5	·	·
COC(=O)C1=C(C)N(c2cc(C)cc(C)c2)/C(=C/c2ccco2)C1=O	39	55*	54*	2	0	28	50*
O=[N+]([O-])c1ccc(Nc2ccccc2)c2nonc12	45*	49*	60*	0	-13	37*	67*	tim10 confirm=39*
Nc1ncnc2c1ncn2[C@@H]1O[C@H](COP(=O)(O)OP(=O)(O)OP(=O)(O)O)[C@@H](O)[C@H]1O	70*	84*	84*	0	88*	80*	87*	tim10 confirm=68*
CN(C)/C(=N\S(=O)(=O)c1ccc(Br)cc1)c1ccccc1	-3	0	8	-1	-32	·	·
Nc1ccccc1N=c1ssnc1Cl	·	·	·	-1	6	·	·
CC1CCN(C(=O)COC(=O)Cn2cnc3ccccc32)CC1	3	-7	2	1	18	·	·
CCN1/C(=C/c2ccc3ccccc3[n+]2CC)C=Cc2ccccc21	52*	74*	85*	7	26	75*	67*	tim10 confirm=20
